Some of the results follow. The hit rate among all sequences tested is not known here.
Target: furin, P09958
Assay: furin cleavage Z-score vs untreated control; higher = more cleavage, active = 3.5 or more, inactive = 1 or less, 8 variable residues between constant flanks
How it was run: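 To give the cleavage Z-score, log read counts were set against furin-free reactions, lowess-adjusted and scaled by median absolute deviation. These counts came from PCR adapter-tagged, sequenced DNA released when purified furin cut 8-mer peptides fused to a cDNA oligonucleotide and held on magnetic beads by their N-terminus. Digests were 0.01 ml, 1:10 enzyme:substrate, in 50 mM HEPES pH 7.5 with CaCl2 and NaCl, for 7.5, 15 or 30 min.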

Chain of furin, P09958 (P09958 whole entry): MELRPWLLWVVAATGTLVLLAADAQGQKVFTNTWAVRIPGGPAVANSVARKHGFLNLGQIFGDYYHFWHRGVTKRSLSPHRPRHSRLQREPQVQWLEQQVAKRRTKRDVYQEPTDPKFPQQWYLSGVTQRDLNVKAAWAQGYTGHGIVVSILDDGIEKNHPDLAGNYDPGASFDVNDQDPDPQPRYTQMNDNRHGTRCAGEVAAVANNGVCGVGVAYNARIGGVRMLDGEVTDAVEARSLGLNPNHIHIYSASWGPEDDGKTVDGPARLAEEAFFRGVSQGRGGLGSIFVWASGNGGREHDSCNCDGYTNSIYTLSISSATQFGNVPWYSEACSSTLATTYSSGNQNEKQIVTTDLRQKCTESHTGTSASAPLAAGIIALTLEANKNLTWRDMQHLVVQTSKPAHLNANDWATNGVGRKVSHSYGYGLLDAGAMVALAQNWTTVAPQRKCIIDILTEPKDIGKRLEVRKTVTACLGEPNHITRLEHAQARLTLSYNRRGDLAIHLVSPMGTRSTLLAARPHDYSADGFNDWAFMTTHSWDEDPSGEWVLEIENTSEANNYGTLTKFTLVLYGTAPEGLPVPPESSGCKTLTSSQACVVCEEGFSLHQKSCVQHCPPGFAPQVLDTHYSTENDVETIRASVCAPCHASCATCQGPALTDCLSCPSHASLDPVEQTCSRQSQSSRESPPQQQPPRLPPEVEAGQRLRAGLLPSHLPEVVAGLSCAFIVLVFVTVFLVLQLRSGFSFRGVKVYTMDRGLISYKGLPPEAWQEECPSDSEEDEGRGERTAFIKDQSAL

Sequence	furin cleavage Z-score (7.5 min)	furin cleavage Z-score (15 min)	furin cleavage Z-score (30 min)
CADKRRSVRIAGNASASA [FS-1669]	0.236 (inactive)	-0.291 (inactive)	0.74 (inactive)
CARAERKTEIAGNASASA [FS-2881]	-0.287 (inactive)	1.15	-0.302 (inactive)
CAMKRRSVTMAGNASASA [FS-2126]	1.48	0.933 (inactive)	2.48
CARKRRSVNPAGNASASA [FS-2702]	11.8 (active)	12.1 (active)	9.6 (active)
CAVERRSVNKAGNASASA [FS-1814]	-1.15 (inactive)	-0.638 (inactive)	-0.108 (inactive)
CANKRRSVRFAGNASASA [FS-833]	5.74 (active)	7.19 (active)	8.22 (active)
CARKPRCGNPAGNASASA [FU7]	0.143 (inactive)	2	0.939 (inactive)
CARTQRSTEIAGNASASA [FS-2614]	1.54	2.65	3.99 (active)
CAEVPCHIPSAGNASASA [HC2364]	0.695 (inactive)	0.0124 (inactive)	0.569 (inactive)
CAAKQRERRYAGNASASA [FS-1300]	9.27 (active)	10.1 (active)	7.92 (active)
CAATATPPGSAGNASASA [HC834]	-1.04 (inactive)	-0.000581 (inactive)	-0.987 (inactive)
CAQGGRPPRPAGNASASA [FS-1055]	-0.328 (inactive)	-0.378 (inactive)	0.24 (inactive)
CAAKQNVQLIAGNASASA [HC364]	1.11	2.16	-0.868 (inactive)
CAAKQRPPRSAGNASASA [FS-1301]	8.85 (active)	8.91 (active)	7.56 (active)
CAVFERVSRSAGNASASA [FS-733]	5.52 (active)	7.31 (active)	6.35 (active)
CAADHRFYRYAGNASASA [FS-1507]	-0.685 (inactive)	-0.762 (inactive)	0.166 (inactive)
CADGGRPPRSAGNASASA [FS-1114]	2.6	2.51	3.55 (active)
CAMEECVQHLAGNASASA [HC23]	0.873 (inactive)	1.67	1.34
CASGPWITPRAGNASASA [HC460]	-0.377 (inactive)	1.52	-0.355 (inactive)
CADGGRVSRSAGNASASA [FS-223]	3.4	4.59 (active)	5.66 (active)
CAITNRPPRSAGNASASA [FS-1216]	2.7	5.07 (active)	2.23
CAITSRIIRSAGNASASA [FS-1217]	9.87 (active)	8.44 (active)	6.88 (active)
CATTPCSSSWAGNASASA [HC1897]	-0.808 (inactive)	1.71	-0.0324 (inactive)
CAEATTPCSGAGNASASA [HC1963]	-1.21 (inactive)	-0.00595 (inactive)	0.567 (inactive)
CAREMEECSQAGNASASA [HC1793]	0.916 (inactive)	-0.677 (inactive)	1.51
CAWETARHTPAGNASASA [HC1569]	0.673 (inactive)	0.503 (inactive)	-0.633 (inactive)
CAPKGPVIQMAGNASASA [HC707]	-0.0909 (inactive)	0.949 (inactive)	0.762 (inactive)
